About 83,000 compounds went through this panel and 20% of them were active in at least one assay; those are over-represented in the sample as a whole.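 Testing used 96-well plates and a 48-hour single-concentration exposure. Example: -40 means 40% of the starting cells died.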 Unmarked numbers belong to inactive results. Activity calls are given as the source filed them. The calls were made as follows: active = growth percent below 10; inactive = the rest.

Among the test systems are DU-145 prostate; K-562 leukemia; MDA-MB-231 breast; RXF 393 renal; SF-268 CNS; SF-295 CNS; SF-539 CNS; UACC-257 melanoma; M14 melanoma; HCT-15 colon; HT29 colon; SNB-75 CNS; SNB-19 CNS; U251 CNS; PC-3 prostate; SK-MEL-5 melanoma; UACC-62 melanoma; LOX IMVI melanoma; SK-MEL-28 melanoma.
What all share (assay): NCI-60 one-dose screen, 48 h (100 = growth as untreated, 0 = no growth, -100 = all killed)
What all share (details): 10 µM

As to `CC(=O)CS(C)(=O)=O`, the growth with DU-145 prostate is 106%; with K-562 leukemia, 102%; in the test with MDA-MB-231 breast it was 108%; in the test with RXF 393 renal, 111%; with SF-268 CNS, 104%; in the test with SF-295 CNS, 115%. Moreover, the growth is 109% with SF-539 CNS; 96.4% in the test on UACC-257 melanoma; 108% in the test with M14 melanoma; 110% with HCT-15 colon; 107% in the test on HT29 colon; 96.9% in the test with SNB-75 CNS. For the same molecule, the growth in the test on SNB-19 CNS is 102%; in the test with U251 CNS it was 102%; in the test with PC-3 prostate, 103%; with SK-MEL-5 melanoma it was 98%; with UACC-62 melanoma, 108%; in the test on LOX IMVI melanoma it was 101%. In the test with SK-MEL-28 melanoma, the growth is 113%.
As for `CCCCOCC(=O)NC(NP(=O)(N(C)C)N(C)C)C(Cl)(Cl)Cl` (configuration not stated), the growth is 139% with DU-145 prostate; 84.2% in the test with K-562 leukemia; 121% with MDA-MB-231 breast; 130% in the test on RXF 393 renal; 122% in the test with SF-268 CNS; 70% with SF-295 CNS. Further, the growth was 114% in the test with SF-539 CNS; 108% in the test with UACC-257 melanoma; 94.3% in the test with M14 melanoma; 140% with HCT-15 colon; 122% in the test on HT29 colon; 106% in the test on SNB-75 CNS. Further, the growth is 107% in the test on SNB-19 CNS; 120% in the test on U251 CNS; 113% in the test on PC-3 prostate; 118% in the test with SK-MEL-5 melanoma; 103% in the test with UACC-62 melanoma; 110% in the test on LOX IMVI melanoma. For the same molecule, the growth with SK-MEL-28 melanoma is 125%.
As for `CCOC(=O)c1c(Cl)c2c(n1Cc1cccc(OC)c1)-c1oncc1CC2`, the growth with DU-145 prostate was 21.6%; in the test on K-562 leukemia, 17.6%; with MDA-MB-231 breast it was 57.1%; in the test on RXF 393 renal, 46.5%; in the test with SF-268 CNS, 44.5%; with SF-295 CNS it was -1.65% (active). Moreover, the growth in the test on SF-539 CNS was 5.6% (active); with UACC-257 melanoma it was 49.1%; in the test with M14 melanoma, 17.9%; in the test with HCT-15 colon, 30.8%; in the test on HT29 colon it was 7.37% (active); in the test with SNB-75 CNS, -11.7% (active). For the same molecule, the growth was 34% with SNB-19 CNS; 26% with U251 CNS; 31.7% in the test with PC-3 prostate; 20.9% in the test with SK-MEL-5 melanoma; 33.6% in the test with UACC-62 melanoma; 38.3% with LOX IMVI melanoma. In addition, the growth in the test with SK-MEL-28 melanoma is 34%.
For the molecule `[O-]c1c[n+](-c2ccc(Cl)cc2)no1`, the growth is 107% with DU-145 prostate; 106% in the test with K-562 leukemia; 80.1% in the test on MDA-MB-231 breast; 116% in the test with RXF 393 renal; 100% in the test with SF-268 CNS; 112% in the test on SF-295 CNS. Moreover, the growth with SF-539 CNS was 119%; in the test with UACC-257 melanoma, 104%; in the test on M14 melanoma it was 104%; in the test on HCT-15 colon, 99.4%; in the test on HT29 colon, 118%; with SNB-75 CNS it was 90.4%. The growth in the test on SNB-19 CNS is 95.9%; in the test on U251 CNS, 102%; in the test on PC-3 prostate, 91.4%; in the test with SK-MEL-5 melanoma it was 95.6%; in the test on UACC-62 melanoma it was 91.5%; in the test on LOX IMVI melanoma, 98%. In the test with SK-MEL-28 melanoma, the growth was 109%.
In the case of `O=C(/C=C/c1nnc2n(Cc3ccccc3)c(=O)c3c4c(sc3n12)CCCC4)c1ccccc1`, the growth was 121% in the test with DU-145 prostate; 5.09% (active) with K-562 leukemia; 106% in the test with MDA-MB-231 breast; 98.3% with RXF 393 renal; 75.5% in the test with SF-268 CNS; 40.4% in the test with SF-295 CNS. Further, the growth was 99.6% in the test on SF-539 CNS; 86.5% with UACC-257 melanoma; 92.7% in the test on M14 melanoma; 88% in the test on HCT-15 colon; 106% in the test on HT29 colon; 116% in the test on SNB-75 CNS. The growth is 99.4% in the test with SNB-19 CNS; 40.6% in the test on U251 CNS; 105% in the test on PC-3 prostate; 111% in the test with SK-MEL-5 melanoma; 99.6% in the test on UACC-62 melanoma; 84.7% with LOX IMVI melanoma. Moreover, the growth in the test with SK-MEL-28 melanoma was 119%.
In the case of `CCOC(=O)c1cc2c(n1Cc1ccccc1)-c1oncc1CC2`, the growth with DU-145 prostate is 82.8%; in the test with K-562 leukemia, 15.3%; in the test on MDA-MB-231 breast, 95.8%; in the test with RXF 393 renal it was 94.6%; in the test with SF-268 CNS it was 54.2%; in the test with SF-295 CNS, 64.5%. Besides, the growth is 90.5% in the test with SF-539 CNS; 103% with UACC-257 melanoma; 99.6% with M14 melanoma; 65.3% in the test with HCT-15 colon; 35.4% in the test on HT29 colon; 89.2% with SNB-75 CNS. In addition, the growth in the test with SNB-19 CNS was 86.2%; in the test on U251 CNS it was 95.6%; in the test with PC-3 prostate it was 76.2%; in the test with SK-MEL-5 melanoma it was 73.5%; with UACC-62 melanoma, 75.8%; with LOX IMVI melanoma, 80.9%. The growth in the test on SK-MEL-28 melanoma was 89.8%.
For the molecule `COc1cc(OC)cc(-c2n/c(=C\c3c(O)[nH]c4ccc(OC)cc34)cc3c2=Nc2ccccc2-3)c1`, the growth is 3.54% (active) with DU-145 prostate; -9.91% (active) in the test with K-562 leukemia; 3.25% (active) in the test with MDA-MB-231 breast; 79.7% with RXF 393 renal; 73.6% with SF-268 CNS; 98.4% in the test on SF-295 CNS. The growth in the test on SF-539 CNS was 108%; in the test with UACC-257 melanoma, 115%; in the test on M14 melanoma it was 21.4%; with HCT-15 colon, 44.6%; in the test with HT29 colon, 15.6%; with SNB-75 CNS, 103%. Also, the growth was 78% with SNB-19 CNS; 19.7% with U251 CNS; 94.9% in the test on PC-3 prostate; 94.4% with SK-MEL-5 melanoma; 110% with UACC-62 melanoma; 30.4% in the test with LOX IMVI melanoma. In the test with SK-MEL-28 melanoma, the growth was 102%.
Turning to `Nc1nc(SCC#CCCl)c2[nH]cnc2n1`, the growth in the test with DU-145 prostate was 56.5%; with K-562 leukemia it was 38.2%; in the test with MDA-MB-231 breast, 65.6%; in the test with RXF 393 renal, 46.7%; in the test with SF-268 CNS, 52.8%; in the test on SF-295 CNS, 60.2%. In addition, the growth in the test on SF-539 CNS was 50.4%; with UACC-257 melanoma it was 50%; in the test with M14 melanoma, 54.2%; in the test on HCT-15 colon it was 45.1%; with HT29 colon it was 53.9%; with SNB-75 CNS, 63%. For the same molecule, the growth in the test with SNB-19 CNS is 57.1%; in the test with U251 CNS it was 43.8%; in the test with PC-3 prostate, 62.6%; in the test with SK-MEL-5 melanoma it was 29.5%; in the test on UACC-62 melanoma, 44%; in the test on LOX IMVI melanoma it was 27.8%. Further, the growth in the test on SK-MEL-28 melanoma was 72.8%.
